31 compounds from PubChem BioAssay AID1981 (Southern Research Specialized Biocontainment Screening …, 2009) can be followed below.

Screen size: about 2,200 compounds; about 480 (22%) were called active. The rule behind the calls is not given here. These entries were drawn from the full list. Measured potencies and affinities stand elsewhere.

The assay can be described thus: S. Typhimurium GFP fluorescence modified counterscreen for PhoP regulon inhibitor project dose response (AID 1981). The note with it: 4 h; series mostly up to 150 µM. On the technique in general: Counterscreens check selectivity or assay interference.
With `Cc1ccc2[nH]c3c(=O)n(CCc4cnc[nH]4)cnc3c2c1`, the compound was called inactive.
To `c1ccc(-n2cnc3cc(NCc4ccncc4)ccc32)cc1` belongs “inactive”; to `Cc1[nH]c2ccccc2c1C1=CCNCC1`, “inactive”; to `CCOC(=O)C1CCCN(C(=O)c2sc3nc(C)nc(N4CCOCC4)c3c2C)C1` (stereo unspecified), “inactive”.
To `Cc1cc(C(=O)COC(=O)CNC(=O)c2ccco2)c(C)n1Cc1ccco1` belongs “inactive”; to `CN(C)c1ccc(/C=N/c2cc(-c3ccccc3)nn2-c2ccccc2)cc1`, “inactive”; to `Cc1ccc(N2C(=O)CC(n3ccnc3)C2=O)cc1C` (stereo unspecified), “inactive”.
To `Cc1cc(NC(=O)c2cnn3cccnc23)no1` belongs “inactive”; to `COc1ccc(-c2cc(C(=O)Nc3cc(C)n(Cc4ccc(Cl)cc4)n3)no2)cc1OC`, “inactive”; to `O=C(NCCSCc1ccccc1)c1ccc(F)cc1`, “inactive”.
Regarding `COC(=O)CN1C(c2ccc(OC)cc2)=Nc2ccc(Cl)cc2C1c1ccccc1` (stereo unspecified), the result was inactive.
As for `Cc1ccc(-c2cc(C(=O)Nc3nccs3)c3ccccc3n2)o1`, the entry is “inactive”; as for `Nc1nc(N2CCN(C/C=C/c3ccccc3)CC2)nc2ccccc12`, “inactive”; as for `O=C(O)CCC(=O)NCC1OCCc2ccccc21` (stereo unspecified), “inactive”.
Take `Cc1nc2ccccn2c1C(=O)N/N=C/c1ccccc1[N+](=O)[O-]`: the compound was classed as inactive.
As for `COc1c(/C=N/Nc2nc(N3CCCCC3)nc(N3CCCCC3)n2)cccc1[N+](=O)[O-]`, the entry is “inactive”; as for `Cc1cc(/C=N\NC(=O)c2cccs2)c(C)n1-c1ccc2ncccc2c1`, “inactive”.
As for `COC(=O)c1cn(C(=O)c2cccs2)c2ccccc12`, the entry is “inactive”; as for `CCOC(=O)C(NC(=O)CC)(Nc1ccc(C(O)(C(=O)OCC)C(F)(F)F)cc1C)C(F)(F)F` (stereo unspecified), “inactive”; as for `CN(C(=O)c1ccc2c(c1)OCO2)C1(C(=O)NC2CCCCC2)CCCCC1`, “inactive”.
To `O=C(CSc1nnc(Cc2ccccc2)o1)NCCc1ccccc1` belongs “inactive”.
As for `Cc1ccc(CNc2oc(-c3cccs3)nc2C#N)cc1`, the compound was classed as inactive.
With `COc1cccc2[nH]c3c(N4CCC(C)CC4)ncnc3c12`, the call was inactive.
As for `NCCCC[C@H]1CN=C(N)N1CCC12CC3CC(CC(C3)C1)C2`, the entry is “inactive”; as for `COCC(=O)N=Nc1c(O)[nH]c2ccccc12`, “inactive”.
As for `C(=N\N1CCN(C2c3ccccc3-c3ccccc32)CC1)/c1cccs1`, the result was inactive.
As for `Cc1ccc(C(=O)Oc2ccc(C(=O)COC(=O)c3cnccn3)cc2)cc1`, the entry is “inactive”; as for `O=[N+]([O-])c1ccc(CNC2CCCc3ccccc32)cc1` (stereo unspecified), “inactive”.
As for `COc1cc(C2Nc3cccc4cccc(c34)N2)cc(OC)c1O`, the entry is “inactive”; as for `CCOC(=O)CCCc1c[nH]c2ccccc12`, “inactive”.
As for `COc1ccc(-n2c(C)cc(C(=O)Cn3nc(C(=O)O)c4ccccc4c3=O)c2C)cc1`, the entry is “inactive”.
